Eight molecules from PubChem BioAssay (NCI) can be followed below.

The test is described as follows: NCI Yeast Anticancer Drug Screen. Data for the rad52 strain (AID 147).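 Also: 0% = growth of vehicle-treated control cultures.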 Conditions: S. cerevisiae rad52 mutant growth inhibition, hits give high values. How it is done: Growth inhibition of yeast strains with defined genetic alterations is measured as a screen for potential anti-cancer activity. Selected strains with alterations in DNA damage repair or cell cycle control were exposed to compounds and growth inhibition was measured relative to vehicle treated controls. The strain used in this assay is rad52

This is part of a sample that, as a whole, favours compounds with a hit. Of some 79,000 tested, about 15% had one in any assay. A number with no mark means an inactive call. Active and inactive are the calls of the source. Rule as the data show it: active = growth inhibition above about 70%; inactive = the rest.

On to `CC(=O)OCc1ccc(O)c(C=O)c1`, for which the growth inhibition runs as follows: (at 1.2 µM) 1%; (at 3.7 µM) 1%; (at 11.0 µM) -10%; (at 33.0 µM) 18%; (at 100.0 µM) 57%.
`CC(C)=CC(=O)O[C@@H]1CC(C)(C)CC2C3=CCC4[C@]56CC[C@](O)(OC5)C(C)(C)C6CC[C@@]4(C)C3(C)CC[C@]21C(=O)O` (stereo not given in full): the growth inhibition (at 1.2 µM) was 2%; the growth inhibition (at 3.7 µM) is 37%; the growth inhibition (at 11.0 µM) is 80% (active); the growth inhibition (at 33.0 µM) was 93% (active); the growth inhibition (at 100.0 µM) is 92% (active).
`CSC1=NNC(SC)=NN1`: the growth inhibition reads like this: (at 1.2 µM) -13%; (at 3.7 µM) -5%; (at 11.0 µM) 3%; (at 33.0 µM) 70% (active); (at 100.0 µM) 98% (active).
Consider `Oc1c(Br)cc(Br)cc1C1CCCCC1`, for which the growth inhibition reads like this: (at 1.2 µM) -13%; (at 3.7 µM) -10%; (at 11.0 µM) -2%; (at 33.0 µM) 97% (active); (at 100.0 µM) 98% (active).
For `Cc1cc(I)ccc1N`, in that order: 24%, 4%, 24%, 92% (active) and 87% (active).
For `O=C(CC(=O)n1nc(-c2ccccc2)c(N=Nc2ccccc2C(=O)O)c1-c1ccccc1)Nc1ccc(Cl)cc1`, in that order: -2%, -1%, -1%, -2% and 8%.
Consider `CC(C)C1=CC2=C[C@H](O)[C@H]3C(C)(C)CCC[C@]3(C)C2=C(O)C1=O`, for which the growth inhibition runs as follows: (at 1.2 µM) 7%; (at 3.7 µM) 38%; (at 11.0 µM) 99% (active); (at 33.0 µM) 99% (active); (at 100.0 µM) 94% (active).
Consider `O=[n+]1c2ccc(Cl)cc2n([O-])c2ccc(Cl)cc21`, for which the growth inhibition by setting is: (at 1.2 µM) 5%; (at 3.7 µM) 12%; (at 11.0 µM) 23%; (at 33.0 µM) 44%; (at 100.0 µM) 57%.
